Data taken from ChEMBL document CHEMBL4513216, “Probing the Open Global Health Chemical Diversity Library for Multistage-Active Starting Points for Next-Generation Antimalarials” (ACS Infect Dis, 2020).
About 2,700 (4%) of roughly 68,000 compounds showed an effect of 50% or more. For the sample, strong results were picked, then their nearest neighbours and some compounds at random.

Tested on: Plasmodium berghei
Assay: Screen against P. berghei liver stage (PbLuc), transformed with Luciferase, at 2uM
Format: functional, HepG2
Conditions: tested at 2 uM

Row | Compound | INHIBITION [%]
1 | CN(Cc1ccccc1)C(=O)Cn1nc(N2CCSCC2)ccc1=O | 22.88
2 | COc1cccc(CN2CCCC3(CCN(C(=O)[C@H]4CCCO4)C3)C2)c1 (some centres not stated) | 21.89
3 | O=C(O)c1cc(-c2cccs2)nc2c(Br)cnn12 | -11.83
4 | Cc1ccc(C(O)CNC(=O)Nc2cc(C)nn2C)cc1 (configuration not stated) | -15.64
5 | O=C1CO[C@@H]2CN(CC3CC3)C[C@H]2N1Cc1cccc(F)c1 | 52.81
6 | O=C(NC[C@H]1OC[C@@H](NCc2ccccc2F)[C@@H]1O)c1ccc(F)cc1 | -13.88
7 | CC(c1ccccc1)N(C)CC(=O)NCCC#N (configuration not stated) | 59.24
8 | COCCN1CCOCC12CCN(c1cnccn1)CC2 | 10.71
9 | O=C(Nc1cc(C(F)(F)F)c[nH]c1=O)C1CCCNC1 (configuration not stated) | -50.41
10 | Cc1ccccc1[C@@H]1CN(CCCS(=O)(=O)N(C)C)C[C@H]1C(=O)O | 52.3
11 | CC(C(=O)Nc1ccnn1C(C)C)N1CCN(Cc2ccccc2)CC1 (configuration not stated) | 47.68
12 | CCCC(=O)N1CCC(c2cc3cccnc3c(O)n2)CC1 | 4.48
13 | CC(=O)NCCCSC1CCCN(c2ccccc2Cl)C1=O (configuration not stated) | -1.89
14 | O=C(c1ccco1)N1C2CCC(O)(CC2)C1CO (configuration not stated) | 3.38
15 | COCc1nn(C(C)C)c2c1CCN(Cc1ccsc1)C2 | 23.43
16 | Cc1noc(C)c1CN1CCC2(CCN(Cc3cccc(F)c3)CC2)C1 | 24.04
17 | CN(C)c1nccc(C2CN(S(C)(=O)=O)C2)n1 | 40.78
18 | OCCn1nccc1C1CCN(CCOc2ccccc2F)CC1 | 17.31
19 | CS(=O)(=O)Cc1nc(CNc2ccc(F)c(F)c2)cs1 | 56.49
20 | Cc1ccc(-c2cn[nH]c2C2CCCN(c3ccnc(C)n3)C2)cc1 (configuration not stated) | -8.3
21 | Cc1ccc([C@@H]2CN(C(=O)c3ccsc3)C[C@H]2NC(=O)C2CC2)cc1 | 50.57
22 | CC1N(C)C(=O)COC12CCN(Cc1ccsc1)CC2 (configuration not stated) | -30.38

Row | Compound | INHIBITION [%]
23 | CNC(=O)c1cc2c(nc1NC(C)C)CCNCC2 | -9.98
24 | O=C(c1cnc(-c2cnccn2)s1)N1CCCC(n2cccn2)C1 (configuration not stated) | 35.65
25 | COc1ncc(-c2ccc(C(N)=O)cc2)c(OC)n1 | 29.41
26 | O=C(O)[C@@H]1CN(Cc2c[nH]c(CC3CCCC3)n2)C[C@H]1c1ccccn1 | 50.86
27 | CCN1C[C@H]2[C@@H](C1)N(C(=O)Cc1ccsc1)CC[C@H]2OC | 48.52
28 | Cc1nc(NCC(O)CN2CCCCCC2)c2c(C)noc2n1 (configuration not stated) | 30.87
29 | c1cnc(N2CCN(CCn3ccnc3-c3ccncc3)CC2)nc1 | 36.79
30 | CCc1ncc(C(=O)N2CCCC2Cn2cccn2)s1 (configuration not stated) | 17.31
31 | O=C(NCCN1CCOCC1)c1cnc(Cc2ccc(F)cc2)s1 | -42.16
32 | COCCN(Cc1ccoc1)S(=O)(=O)c1ccc(F)c(C)c1 | -10.1
33 | CN1CCc2nc(C3CCCN(S(=O)(=O)c4ccccc4)C3)ncc2C1 (configuration not stated) | 64.55
34 | Cn1cc(CC(CNC(=O)Nc2cccc(Cl)c2)C(N)=O)cn1 (configuration not stated) | 31.78
35 | Cc1ccc(CS(=O)(=O)Cc2nc(N)nc(N(C)C)n2)cc1 | -44.8
36 | O=C(c1ccc(S(=O)(=O)NC2CCC2)cc1)N1CC[C@H]2CNC[C@H]21 | -13.8
37 | O=C(Nc1nc(-c2ccccc2)ns1)N1CCN(C(=O)C2CC2)CC1 | 7.3
38 | Cc1noc(CNC2CCCN(Cc3noc(C4CC4)n3)C2)n1 (configuration not stated) | 10.53
39 | CN(C)C(=O)COCc1cncc2c1CCN(Cc1cnn(C)c1)C2 | 14.91
40 | CN(CC1CCCCO1)S(=O)(=O)c1cccc(C(=O)N2CCOCC2)c1 (configuration not stated) | -40.47
41 | CS(=O)(=O)c1cccc(C(N)c2ccccc2)c1 (configuration not stated) | 35.65
42 | CC(=O)NCCNC(=O)c1nc(C2CC2)n(-c2ccccc2Cl)n1 | -1.79
43 | CC(CN1CCOCC1)NC1CCN(Cc2cccc(O)c2)CC1 (configuration not stated) | 58.12
44 | O=C(Nc1ccc(F)c(Br)c1)N1CCCC1 | -5.87

Row | Compound | INHIBITION [%]
45 | CC(O)CC(C)(C)CNC(=O)NCc1cccc(-n2cncn2)c1 (configuration not stated) | 1.22
46 | CC(C#N)CN(C)Cc1cc(Cl)cc2cccnc12 (configuration not stated) | 28.91
47 | CC(C)=CCS(=O)(=O)Cc1ccn(-c2cccc(F)c2)n1 | 58.14
48 | c1ccc(-c2cc(CN3C[C@H]4CC[C@@H](C3)N(CC3CCC3)C4)on2)cc1 | 34.16
49 | COc1ccc(CN2CCN(C3CCc4ccccc4C3)CC2)cc1O (configuration not stated) | 59.48
50 | Cc1cc(Br)cnc1NCCN1CCC(N(C)C)CC1 | 64.9
51 | Cc1cc(C(=O)N2CCCC(c3ccc(C(=O)O)cc3)C2)c(C)o1 (configuration not stated) | -56.9
52 | CCc1cnc(N2C[C@@H]3C[C@H](C(=O)NC)[C@H](C2)O3)nc1 | 18.91
53 | CCCS(=O)(=O)CC(=O)Nc1ccsc1 | 22
54 | O=C(C1CCCCC1)N1C[C@@H]2CCNC[C@@H]21 | 63.89
55 | O=C(CN1CCN(c2ncnc3cccc(F)c23)CC1)N1CCCC1 | -11.35
56 | Cc1nnc(SC2CCN(c3sccc3C#N)C2=O)s1 (configuration not stated) | 57.91
57 | COCCN1C[C@@H]2CC[C@H]1CN(Cc1nc3ccccc3n1C)C2 | 20.14
58 | NC(=O)NCC(=O)N1CCC(c2cc(-c3ccccc3Cl)n[nH]2)CC1 | 39.65
59 | Cc1ccc(-c2cc(N)c(=O)n(C(C)C(=O)NCC3CCCCC3)n2)s1 (configuration not stated) | -1.07
60 | Cc1cnn(CC2CCCCN2C(=O)c2cccnc2N(C)C)c1 (configuration not stated) | 70.27
61 | Cc1nc(C2CCCN2C(=O)Cc2ccc(F)cc2)nc(O)c1C (configuration not stated) | 46.57
62 | CN(C)CCN1CCCC12CCN(Cc1nccn1C)CC2 | 37.75
63 | CC(=O)N1CCC2(CC1)CCN(S(=O)(=O)c1ccccc1)C2 | 27.65
64 | CCNC(=O)CNS(=O)(=O)c1cc(Br)ccc1F | 42.32
65 | COCc1nn(CC2CC2)c2c1CN(Cc1ccco1)CC2 | 38.09
66 | CN1CCCC1CCNC(=O)c1ccccc1-n1cnc(CN)c1 (configuration not stated) | 22.95

Row | Compound | INHIBITION [%]
67 | CC(=O)N1C[C@@H](c2ccsc2)[C@@H]2CN(Cc3ccccc3Cl)CC[C@@H]21 | -27.6
68 | Cn1ccnc(Sc2ccc(O)cc2)c1=O | -31.15
69 | CCOc1ccc(C(=O)N(C)Cc2nccn2CC(F)(F)F)cc1 | 52.57
70 | O=C1NCC2(CCCN(Cc3cccnc3)C2)Oc2ccccc21 (configuration not stated) | 24.06
71 | COCC(=O)NC1CC2(CCN(Cc3ccco3)CC2)c2ccccc21 (configuration not stated) | -40.39
72 | Cc1ccccc1C(=O)NCCCN1CCc2ccccc2C1 | -13.46
73 | Cc1ccc2c(n1)N(CCN(C)C)CCN(C(=O)c1cccs1)C2 | -29.61
74 | COCCOc1cccc(CNCc2ccc(-n3cncn3)nc2)c1 | 5.47
75 | CCC(O)CNc1nccc(-c2ccc(C)nc2C)n1 (configuration not stated) | -23.27
76 | COc1cccc(-n2nnc(C(=O)N3CCOC(C)C3)c2C)c1 (configuration not stated) | 32.64
77 | COc1ccc(Cc2nnc3n2N=C(C(C)(C)C)CS3)cc1 | -13.89
78 | CCCc1cc(CNC2CCN(c3cc(C)nc(N)n3)CC2)on1 | -13.81
79 | O=C1N(CC2CCCCC2)CCCC1(O)CN1CCc2[nH]ncc2C1 (configuration not stated) | 29.9
80 | Cc1nc(C)n(CC2CN(CCOc3cccc(C#N)c3)CCO2)n1 (configuration not stated) | -5.15
81 | O=C(NCc1ccccn1)NCC(O)c1ccccc1C(F)(F)F (configuration not stated) | -19.62
82 | Cc1nn(CC(=O)O)c(C)c1NS(=O)(=O)c1cc2ccccc2s1 | -38.97
83 | Cc1cccc(COc2ccc(C(C)NC(=O)CNC(N)=O)cc2)c1 (configuration not stated) | 32.26
84 | CCCc1cc(=O)[nH]c(-n2nc(C3CC3)cc2N)n1 | -67.99
85 | Cc1cc(C(=O)N2CCC3(CC2)CN(CCN(C)C)C(=O)O3)nc(C)n1 | 59.03
86 | O=C(c1cccn1Cc1cccs1)N1CCN(C(=O)C2CC2)CC1 | -72.53
87 | COCc1nc(-c2ccnc(N3CCNCC3)n2)no1 | -8.07
88 | COc1ccc2[nH]cc(-c3ccnc(NC4CCCC4)n3)c2c1 | -4.95

Row | Compound | INHIBITION [%]
89 | Cc1ccc(C)c2c1NC(=O)C2CC(=O)O (configuration not stated) | 42.8
90 | CC(NC(=O)CCn1cccn1)c1cn(-c2ccccc2)nn1 (configuration not stated) | 2.26
91 | CCC(NC1CCCC1)c1ccc(S(C)(=O)=O)cc1 (configuration not stated) | 58.65
92 | CCN(CC(=O)NCc1nc(C2CC2)no1)Cc1ccc(Cl)cc1 | -37.68
93 | CN1CCN(Cc2cn3c(n2)CNCC3)CC1 | 33.11
94 | COCc1ncc(CN2CCC3(CCC(=O)N(CC(C)O)C3)CC2)cn1 (configuration not stated) | -40.15
95 | O=C(C1CCCc2[nH]ncc21)N1CCCC2(C1)OCCO2 (configuration not stated) | 64.92
96 | Cc1cnc(C(C)(C)NC(=O)NCc2ccc(C#N)cc2F)s1 | 16.79
97 | c1cncc(CN2Cc3nccn3CC(Cn3cccn3)C2)c1 (configuration not stated) | -9.53
98 | Cc1cccc(CN2C[C@@H]3COC[C@]3(CNC(=O)c3ccsc3)C2)n1 | -26.88
99 | CCn1c(CC2CCN(C(=O)C3CCOC3)CC2)nn(C)c1=O (configuration not stated) | -47.18
100 | CC(Cn1cccn1)NCC(=O)NCCc1cccs1 (configuration not stated) | 66.99
101 | Cc1cc(C[S+]([O-])CC(=O)NCC(C)C)no1 (configuration not stated) | -10.66
102 | O=C1NCCCC[C@@H]1Nc1ccc(-c2nc(C3CC3)no2)cn1 | 8.75
103 | CC(C)n1[nH]c(=O)c2c1NC(=O)CC2c1cccnc1 (configuration not stated) | -35.44
104 | O=C(NC[C@]1(O)CCN(Cc2ccccc2F)C[C@H]1O)c1c[nH]cn1 | 38.96
105 | CNC(=O)[C@H]1C[C@@H]2CN(S(=O)(=O)c3ccccc3)C[C@@H]2N1C(C)=O | 5.52
106 | CCOC(=O)[C@@H]1[C@@H](c2ccccc2)CN2CCN(C(C)=O)C[C@H]12 | 40.13
107 | CCNc1c(NC(=O)NCCOC)c(=O)oc2ccccc12 | -25.41
